# This is one part of the list. The true hit rate is not given.
# B1: HC790 (peptide)
# chain: CAAATLGFGAAGNASASA
# B2: FS-2636 (peptide)
# chain: CARAKRKVTRAGNASASA
# B3: FS-2886 (peptide)
# chain: CARAKRRGGGAGNASASA
# B4: FS-2902 (peptide)
# chain: CARDGRKVTVAGNASASA
# B5: HC1411 (peptide)
# chain: CANLLSVEEAAGNASASA
# B6: FS-2688 (peptide)
# chain: CARKGRSQSVAGNASASA
# B7: FS-3222 (peptide)
# chain: CARKNRSFYAAGNASASA
# B8: FS-1731 (peptide)
# chain: CARKNRSQIVAGNASASA
# B9: FS-1902 (peptide)
# chain: CARKGRSYGSAGNASASA
# B10: FS-1960 (peptide)
# chain: CARKRRPYGSAGNASASA
# B11: FS-3159 (peptide)
# chain: CARKNRSTASAGNASASA
# B12: HC2177 (peptide)
# chain: CAESVTSTWVAGNASASA
# B13: HC527 (peptide)
# chain: CASCLWMMLLAGNASASA
# B14: HC1402 (peptide)
# chain: CAHYQDVLKEAGNASASA
# B15: FS-34 (peptide)
# chain: CAINRRTGRPAGNASASA
# B16: FS-933 (peptide)
# chain: CAIRRRTQRCAGNASASA
# B17: FS-482 (peptide)
# chain: CAQRSRQVRCAGNASASA
# B18: FS-1543 (peptide)
# chain: CALSRRRVRCAGNASASA
# B19: FS-458 (peptide)
# chain: CALRERPVRCAGNASASA
# B20: HC1422 (peptide)
# chain: CAYGAKDVRCAGNASASA
# B21: FS-481 (peptide)
# chain: CAQRQRSVRCAGNASASA
# B22: HC1883 (peptide)
# chain: CATTPCSASWAGNASASA
# B23: HC2036 (peptide)
# chain: CAVVGCSMSYAGNASASA
# B24: HC1837 (peptide)
# chain: CASTPCSGSWAGNASASA
# B25: FS-2501 (peptide)
# chain: CARPRRELSLAGNASASA
# B26: FS-1772 (peptide)
# chain: CARRARSWAEAGNASASA
# B27: FS-2746 (peptide)
# chain: CARPRRVIARAGNASASA
# B28: FS-1834 (peptide)
# chain: CARRARSPHDAGNASASA
# B29: FS-2769 (peptide)
# chain: CARRARAVHDAGNASASA
# B30: FS-2771 (peptide)
# chain: CARRARSSVCAGNASASA
# B31: FS-2504 (peptide)
# chain: CARPRRSLALAGNASASA
# B32: FS-1765 (peptide)
# chain: CARPWKSVALAGNASASA
# B33: HC607 (peptide)
# chain: CALAVFGPLWAGNASASA
# B34: HC245 (peptide)
# chain: CALPGCSFSIAGNASASA
# B35: HC2252 (peptide)
# chain: CAEVVTSTWEAGNASASA
# B36: HC1934 (peptide)
# chain: CATTPCSGSKAGNASASA
# B37: HC259 (peptide)
# chain: CASTGLYHVTAGNASASA
# B38: HC1745 (peptide)
# chain: CAMEECSQLLAGNASASA
# B39: HC431 (peptide)
# chain: CANTRPPLGNAGNASASA
# B40: HC2269 (peptide)
# chain: CAYLEVVTSTAGNASASA
# B41: FS-2774 (peptide)
# chain: CARRGRSRSRAGNASASA
# B42: FS-2177 (peptide)
# chain: CARRARFLHEAGNASASA
# B43: FS-2770 (peptide)
# chain: CARRARSLALAGNASASA
# B44: FS-1832 (peptide)
# chain: CARPQRSACHAGNASASA
# B45: HC663 (peptide)
# chain: CARRGREILLAGNASASA
# B46: FS-2358 (peptide)
# chain: CARPRRETCHAGNASASA
# B47: FS-2772 (peptide)
# chain: CARRARVVHMAGNASASA
# B48: FS-2773 (peptide)
# chain: CARRGRFKGLAGNASASA
# Molecular target: furin, P09958
# Experiment: furin cleavage Z-score vs untreated control; higher = more cleavage, active = 3.5 or more, inactive = 1 or less, 8 variable residues between constant flanks
# In short: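 Reactions of 0.01 ml ran for 7.5, 15 or 30 min in 50 mM HEPES pH 7.5 with CaCl2 and NaCl, at 1:10 enzyme:substrate. In them, purified furin acted on bead-held 8-mer peptides fused to a cDNA oligonucleotide. The cleavage Z-score was obtained by lowess-adjusting log sequencing counts of released DNA against furin-free reactions and scaling by median absolute deviation.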
# Sequence of furin, P09958 (P09958 whole entry): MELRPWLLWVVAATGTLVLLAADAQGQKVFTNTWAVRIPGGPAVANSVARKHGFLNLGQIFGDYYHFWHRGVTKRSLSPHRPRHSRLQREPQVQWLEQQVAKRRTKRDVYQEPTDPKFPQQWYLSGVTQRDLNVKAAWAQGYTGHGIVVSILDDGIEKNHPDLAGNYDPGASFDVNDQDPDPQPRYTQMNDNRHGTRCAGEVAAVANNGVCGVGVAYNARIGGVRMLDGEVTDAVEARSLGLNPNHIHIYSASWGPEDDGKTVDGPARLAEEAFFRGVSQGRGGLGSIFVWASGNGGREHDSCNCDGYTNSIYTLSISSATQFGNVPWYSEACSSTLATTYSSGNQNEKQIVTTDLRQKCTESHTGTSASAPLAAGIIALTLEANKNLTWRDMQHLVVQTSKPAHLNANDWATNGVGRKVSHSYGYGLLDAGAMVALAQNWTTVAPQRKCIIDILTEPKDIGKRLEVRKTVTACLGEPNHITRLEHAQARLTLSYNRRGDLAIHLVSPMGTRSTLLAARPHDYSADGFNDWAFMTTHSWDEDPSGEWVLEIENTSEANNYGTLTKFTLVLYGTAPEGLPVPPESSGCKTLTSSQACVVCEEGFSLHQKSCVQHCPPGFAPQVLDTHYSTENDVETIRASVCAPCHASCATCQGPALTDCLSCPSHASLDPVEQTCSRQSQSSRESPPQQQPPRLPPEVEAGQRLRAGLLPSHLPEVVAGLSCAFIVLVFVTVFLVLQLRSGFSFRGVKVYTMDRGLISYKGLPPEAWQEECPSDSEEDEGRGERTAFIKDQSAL
Sequence,furin cleavage Z-score (7.5 min),furin cleavage Z-score (15 min),furin cleavage Z-score (30 min)
B1,-0.962 (inactive),1.23,1.13
B2,3.09,4.94 (active),4.17 (active)
B3,0.374 (inactive),-1.9 (inactive),0.196 (inactive)
B4,-0.804 (inactive),-0.377 (inactive),-1.67 (inactive)
B5,1.03,-1.37 (inactive),1.04
B6,0.447 (inactive),1.69,2.28
B7,-0.489 (inactive),0.152 (inactive),-1.6 (inactive)
B8,0.382 (inactive),1.89,1.82
B9,2.38,4.19 (active),3.35
B10,-0.105 (inactive),0.526 (inactive),-2 (inactive)
B11,4.98 (active),6.48 (active),5.71 (active)
B12,0.711 (inactive),-0.0286 (inactive),-0.582 (inactive)
B13,0.0621 (inactive),-0.464 (inactive),0.433 (inactive)
B14,-0.724 (inactive),-0.493 (inactive),0.655 (inactive)
B15,-0.402 (inactive),-1.89 (inactive),-1.13 (inactive)
B16,7.07 (active),6.92 (active),6.54 (active)
B17,0.775 (inactive),0.292 (inactive),1.12
B18,10.2 (active),7.81 (active),8.22 (active)
B19,2.04,2.12,4.39 (active)
B20,-0.0596 (inactive),0.548 (inactive),0.765 (inactive)
B21,1.64,0.494 (inactive),0.731 (inactive)
B22,-0.499 (inactive),0.682 (inactive),-0.342 (inactive)
B23,1.64,-0.0657 (inactive),1.23
B24,-0.691 (inactive),-0.464 (inactive),-0.623 (inactive)

Sequence,furin cleavage Z-score (7.5 min),furin cleavage Z-score (15 min),furin cleavage Z-score (30 min)
B25,9.83 (active),9.15 (active),8.79 (active)
B26,0.748 (inactive),2.17,4.73 (active)
B27,0.722 (inactive),0.121 (inactive),1.35
B28,8.36 (active),9.74 (active),9.02 (active)
B29,0.991 (inactive),0.269 (inactive),0.722 (inactive)
B30,-0.135 (inactive),0.0716 (inactive),2.53
B31,7.93 (active),10.2 (active),8.84 (active)
B32,1.43,0.873 (inactive),-0.932 (inactive)
B33,0.672 (inactive),0.344 (inactive),1.61
B34,-0.725 (inactive),0.0221 (inactive),1.53
B35,1.19,1.24,-0.113 (inactive)
B36,-0.794 (inactive),0.477 (inactive),-0.455 (inactive)
B37,1.56,0.496 (inactive),-0.862 (inactive)
B38,0.641 (inactive),1.59,1.09
B39,-0.78 (inactive),-0.196 (inactive),0.451 (inactive)
B40,1.41,0.163 (inactive),0.356 (inactive)
B41,-0.725 (inactive),-0.261 (inactive),-0.331 (inactive)
B42,0.34 (inactive),2.97,5.38 (active)
B43,4.92 (active),6.9 (active),6.89 (active)
B44,-0.244 (inactive),1.03,2.47
B45,2.14,3.52 (active),5.12 (active)
B46,7.06 (active),6.02 (active),6.63 (active)
B47,-0.133 (inactive),-2.18 (inactive),-0.247 (inactive)
B48,-2.35 (inactive),0.257 (inactive),-0.0126 (inactive)

# Reference: the supplement of paper PMC3545927
